Laboratory results published in PubChem BioAssay AID2629 (Broad Institute, 2010).
“And” between values parts separate entries of the source, which are not always exact repeats. Equal entries are not always repeated. Hit rate of the full screen: of about 320,000 compounds, about 1,900 (0.59%) were called active. Only a selection was taken, and actives are over-represented in it overall. A number with no mark means an inactive call. No stated cut-off is given here; in the data, active means inhibition mostly above about 10% (no sharp cut-off); inactive means mostly below about 6.7%.

The compounds below were run against Protein LANA1 (Human herpesvirus 8 type P (isolate GK18)) (UniProt Q9QR71) (assay: blockers of LANA interaction with H2A/H2B – biochemical, FP readout, HTS, primary screen (AID 2629)). Details: cell-free LANA-H2A/H2B peptide, fluorescence polarization, hits give high values, concentration not given here.
Protein LANA1 (Human herpesvirus 8 type P (isolate GK18)), sequence (Q9QR71 whole entry, looked up): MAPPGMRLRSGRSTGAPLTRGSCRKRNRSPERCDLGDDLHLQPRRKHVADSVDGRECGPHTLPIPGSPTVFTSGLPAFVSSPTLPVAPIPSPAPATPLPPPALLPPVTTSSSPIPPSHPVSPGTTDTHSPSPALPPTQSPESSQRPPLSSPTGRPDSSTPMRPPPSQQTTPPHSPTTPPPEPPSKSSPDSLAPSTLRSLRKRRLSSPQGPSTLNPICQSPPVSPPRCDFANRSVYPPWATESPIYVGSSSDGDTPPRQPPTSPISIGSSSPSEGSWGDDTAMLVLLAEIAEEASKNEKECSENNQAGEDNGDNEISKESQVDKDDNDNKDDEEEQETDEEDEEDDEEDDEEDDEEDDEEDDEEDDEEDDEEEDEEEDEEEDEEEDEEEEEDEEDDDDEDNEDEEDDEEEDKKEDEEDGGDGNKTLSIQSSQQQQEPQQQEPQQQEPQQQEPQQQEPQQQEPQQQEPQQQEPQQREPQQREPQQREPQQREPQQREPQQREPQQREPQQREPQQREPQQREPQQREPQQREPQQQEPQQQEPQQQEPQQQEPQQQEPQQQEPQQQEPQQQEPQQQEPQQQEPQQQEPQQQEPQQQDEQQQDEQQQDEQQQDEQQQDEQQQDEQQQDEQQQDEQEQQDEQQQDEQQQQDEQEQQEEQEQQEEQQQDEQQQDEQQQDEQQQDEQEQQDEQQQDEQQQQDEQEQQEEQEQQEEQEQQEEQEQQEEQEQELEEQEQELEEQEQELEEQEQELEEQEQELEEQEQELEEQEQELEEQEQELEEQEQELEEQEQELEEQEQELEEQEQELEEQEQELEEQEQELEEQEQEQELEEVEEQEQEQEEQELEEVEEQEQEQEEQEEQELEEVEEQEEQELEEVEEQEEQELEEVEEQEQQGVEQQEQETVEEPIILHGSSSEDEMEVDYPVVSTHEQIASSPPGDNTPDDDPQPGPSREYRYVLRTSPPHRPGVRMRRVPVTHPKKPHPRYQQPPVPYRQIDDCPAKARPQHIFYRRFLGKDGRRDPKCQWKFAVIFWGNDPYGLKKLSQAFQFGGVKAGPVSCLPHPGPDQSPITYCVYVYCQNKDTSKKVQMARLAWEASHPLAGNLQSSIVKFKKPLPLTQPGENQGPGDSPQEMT
CCOc1cc(C2C(C(=O)c3ccco3)=C(O)C(=O)N2Cc2ccccc2)ccc1O (stereo not drawn) showed an inhibition of 2.24%. Work on O=C(Cc1ccccc1)NC(=S)Nc1ccc(N2CCCCC2)cc1 yielded an inhibition of 2.3%. In the case of CCc1ccc(-c2nc(SCC(=O)NC3CCCC3)n[nH]2)cc1, the inhibition was 1.39%. With Cc1c(C(C)CCCO)oc(=O)c2c1Oc1c(C)c(C(C)C[C@@H](C)O)oc(=O)c1C2 (stereo partly drawn) the inhibition was -3.56%. Compound COc1ccc(C(CCN(Cc2ccc(OC)c(OC)c2)C(=O)CCl)c2ccccc2)cc1 (stereo not drawn) has an inhibition of -1.72%. CC1(C)CCc2nc(SCc3ccccc3)c(C#N)cc2C1 showed an inhibition of -3.11%. With Cc1onc(-c2ccccc2Cl)c1C(=O)N(Cc1ccc(N(C)C)cc1)C(C)C the inhibition was 12.7% (active). COc1ccc(C(=O)n2nc(C)c(Br)c2C)cc1OC showed an inhibition of 2.73%. With O=C(CSC1=Nc2ccccc2C2=NC(CC(=O)NCc3ccco3)C(=O)N12)NCc1ccco1 (stereo not drawn) the inhibition was -2.02%. Compound O=C(CNC(=O)c1ccc(-c2ccccc2)cc1)OCc1ccc(Cl)cc1 has an inhibition of -3.98%. For COc1ccc(C)cc1S(=O)(=O)N(CC(=O)Nc1cccc([N+](=O)[O-])c1)c1ccc(C)cc1, the inhibition was -2.08%. With Cc1noc(C)c1COc1ccccc1C(=O)N(C)CC(=O)Nc1cccc(F)c1 the inhibition was 0.0499%. CCOc1ccc(CC(=O)NCCS(=O)(=O)N2CCN(c3ccccc3)CC2)cc1 showed an inhibition of 7.98%. Cc1noc(C)c1NC(=O)Nc1ccc2c(c1)C(=O)N([C@H](C)CO)C[C@H](C)[C@@H](CN(C)S(=O)(=O)c1cn(C)cn1)O2 was tested, and the inhibition was 546% [above what the read-out allows, likely interference] (active). In the case of CN(CC(=O)Nc1c(Cl)cccc1Cl)C(=O)c1ccncc1, the inhibition was 111% (active). Compound O=C(O)c1ccc2c3c(cccc13)C(=O)N(OS(=O)(=O)c1ccccc1)C2=O has an inhibition of 1.71%. Cc1cc2nc3c(=O)n(Cc4ccccc4)c(=O)[nH]c3nc2cc1N was tested, and the inhibition was 27.2% (active). Work on CS(=O)(=O)N(Cc1ccccc1Cl)c1ccc(C(=O)NCc2cccnc2)cc1 yielded an inhibition of 3.45%. CCCc1cc(=O)[nH]c(SCC(=O)c2c(N)n(CC(C)C)c(=O)n(C)c2=O)n1 was tested, and the inhibition was -3.84%. Work on CC(C)=N/N=C1/NC(=O)C(Cc2ccccc2)S1 (stereo not drawn) yielded an inhibition of 0.219%. Work on C=CCN(c1ccc(Cl)cc1)S(=O)(=O)c1cccc(C(=O)OCC(=O)N(C)C)c1 yielded an inhibition of -2.64%. With O=C(CSc1nc2ccccc2c(=O)n1CCCO)NC1CC1 the inhibition was 635% [above what the read-out allows, likely interference] (active). With O=C(NC1CCCCC1)C1CC(=O)N(CCc2ccccc2)C1 (stereo not drawn) the inhibition was -0.144%. With Brc1ccc(-c2n(-c3ccccn3)c3ccccc3[n+]2-c2ccccn2)cc1 the inhibition was 5.04%. In the case of CCN1C(=O)C(=O)N(CC(=O)Nc2cc(C)ccc2C)C1=O, the inhibition was 65.4% (active). For CC(=O)NCC(=O)N1CCCC(C(=O)c2ccc3c4c(cccc24)CC3)C1 (stereo not drawn), the inhibition was -1.06%. Cc1ccc(CCN2CC(C(=O)NCCc3ccccc3)CC2=O)cc1 (stereo not drawn) showed an inhibition of 18.8%. With COc1cc(NC(=O)COC(=O)c2cnc(C)cn2)c(C)cc1[N+](=O)[O-] the inhibition was 0.629%. With COc1ccc(Cl)cc1N(CC(=O)N/N=C/c1ccc(OCC(N)=O)cc1)S(C)(=O)=O the inhibition was 0.205%. CCCc1nc2c(C)cc(-c3nc4ccccc4n3C)cc2n1Cc1ccc(-c2ccccc2C(=O)O)cc1 showed an inhibition of -5.17%. In the case of O=C(Nc1ccccc1C(=O)N1CCCCC1)c1ccco1, the inhibition was 20.4% (active). Cc1ccccc1-n1cc(CNC(=O)CC2C(=O)NCCN2C/C=C/c2ccccc2)cn1 (stereo not drawn) was tested, and the inhibition was -1.56%. COc1ccc(C)cc1NC(=O)CSc1ccc(Cl)cc1 showed an inhibition of -4.45%. COc1ccccc1Oc1ccc(S(=O)(=O)Nc2cccnc2)cc1 showed an inhibition of 2.24%. In the case of O=C(CNC(=O)OCc1ccccc1)Oc1cc2oc(=O)cc(-c3ccccc3)c2cc1Cl, the inhibition was 22.2% (active). Compound COc1ccc(NC(=O)C2CCC(CNc3c(N4CCCCC4)c(=O)c3=O)CC2)c(OC)c1 (stereo not drawn) has an inhibition of 2.53%. In the case of Oc1ccc(N2CCN(C(=S)NCc3ccccc3)CC2)cc1, the inhibition was -0.124%. With CCN(CC(=O)NCc1cccs1)C(=O)/C=C/c1ccc(C)cc1 the inhibition was -0.65%. Compound Cc1cccc(C2c3[nH]c4ccccc4c3CCN2C(=O)c2cc(-c3cccn3C)n[nH]2)n1 (stereo not drawn) has an inhibition of 1.43%. Work on O=C1C=C(c2ccnc3cc(Cl)ccc23)C[C@@H](c2ccc3c(c2)OCO3)C1 yielded an inhibition of 0.0706%. Compound O=C(c1ccccc1)c1cccn1CC(=O)N1CCN(c2ccc(F)cc2)CC1 has an inhibition of 5.58%. CC(=O)Nc1cccc(NC(=O)c2c(-c3ccccc3)noc2C)c1 was tested, and the inhibition was 18.3% (active). For CC1Cc2ccccc2N1C(=O)CSc1nnc(-c2ccc(S(=O)(=O)N3CCCC3)cc2)n1C (stereo not drawn), the inhibition was 14.5% (active). Compound CC1(C)CC(=O)C(C2c3ccccc3S(=O)(=O)c3ccccc32)C(=O)C1 has an inhibition of -4.3%. For CCN(CC)CCN(C(=O)c1cccc([N+](=O)[O-])c1)c1nc2ccc(OC)cc2s1, the inhibition was 10.8% (active). For CCSC1=NCCN1C(=O)c1ccc(S(=O)(=O)N(CC)CC)cc1, the inhibition was 10.9%. With Cc1cc(C)cc(Oc2nc3c(C)cccn3c(=O)c2/C=C(\C#N)C(=O)NC2CCS(=O)(=O)C2)c1 (stereo not drawn) the inhibition was 18.8% (active). For CC(=O)NC12CC3CC(C1)CC(C(=O)N1CCN(C(=O)c4ccco4)CC1)(C3)C2, the inhibition was -0.808%. With CCc1cccc(NC(=O)CCCN2C(=O)C(c3ccccc3)Oc3cccnc32)c1 (stereo not drawn) the inhibition was 3.46%. Compound COc1ccc(C)cc1NC(=O)CNCc1cccs1 has an inhibition of 0.209%. Compound CCCN(CCC)CC(O)COc1ccccc1C(=O)Nc1ccccc1 (stereo not drawn) has an inhibition of -2.37%. O=C(CSc1nc2ccccc2c(=O)n1-c1ccccc1F)N1CCOCC1 gave an inhibition of -5.04%. In the case of C[N+](C)(CCCCCC[N+](C)(C)CCCN1C(=O)c2cccc3cccc(c23)C1=O)CCCN1C(=O)c2cccc3cccc(c23)C1=O, the inhibition was 0.475%. CCNC(=S)N(CCN(CC)CC)Cc1cc2cc3c(cc2[nH]c1=O)OCCO3 was tested, and the inhibition was -5.92%. Compound COc1ccc(F)cc1C(=O)C1CCCN(C(=O)CCc2ccccn2)C1 (stereo not drawn) has an inhibition of -0.521%. FC(F)(F)c1nnc2c3ccccc3c(Cl)nn12 gave an inhibition of 8.62%. In the case of FC(F)Oc1ccccc1C1CC(c2ccc(Br)s2)Nc2ncnn21 (stereo not drawn), the inhibition was 2.23%. With CN(c1ccccc1)S(=O)(=O)c1ccc(Cl)c(C(=O)OCC(=O)NCc2ccco2)c1 the inhibition was -3.84%. With CCc1nn(CCCN2CCN(c3cccc(Cl)c3)CC2)c(=O)n1CCOc1ccccc1 the inhibition was -0.456% and 3%. For COCCCNC(=O)Cc1ccc(-n2c(C)nc3cccnc32)cc1, the inhibition was -0.715%. With COc1ccc(-c2nc(N)sc2C2(O)C(=O)Nc3c(Br)cc(F)cc32)cc1OC (stereo not drawn) the inhibition was -10.7%. O=C1CN(c2nc(-c3ccccc3)c3cc(Br)ccc3n2)c2ccccc2N1 showed an inhibition of -7.77%. With NC(N)=N/N=C/c1ccc(OCc2ccc(Cl)cc2Cl)cc1 the inhibition was 0.216%. For CCn1cc(C(=O)NCCCN2CCCCCC2)c(=O)c2cc(S(=O)(=O)N3CCc4ccccc4C3)ccc21, the inhibition was 1.1%. With Cc1ccc(CNC(=O)c2c(-c3ccccc3)noc2C)cc1 the inhibition was -3.29%. C=CCc1cccc2cc(C(=O)OCC)c(=O)oc12 showed an inhibition of -5.34%. In the case of O=C(Nc1ccccc1F)c1ccc2c(c1)OCO2, the inhibition was -1.38%. In the case of O=C(/C=C/c1ccc([N+](=O)[O-])cc1)NCCSCc1ccco1, the inhibition was 5.42%. CCOc1cc(C(=O)OCC(=O)Nc2cccc(C)c2)ccc1OCC(=O)N1CCOCC1 was tested, and the inhibition was 25.3% (active). For Cc1ccc(C2NC(C(=O)O)CS2)cc1 (stereo not drawn), the inhibition was 1.22%. Oc1ccc(-c2onc3ccc(Cl)cc23)cc1 was tested, and the inhibition was 3.12%. CCOC(=O)c1cc2cc3ccccc3cc2oc1=O was tested, and the inhibition was 16.8% (active). With COc1ccc(C)cc1Nc1nc(-c2c(C)[nH]c3ccccc23)cs1 the inhibition was 39.5% (active). COc1ccc(OC)c(NC(=O)CSc2nc(N)c(-c3ccccc3)c(=O)[nH]2)c1 showed an inhibition of 4.91%. With COc1ccc(NC(=O)Nc2ccc3c(c2)C(=O)N([C@H](C)CO)C[C@H](C)[C@@H](CN(C)C(=O)Nc2ccc4c(c2)OCO4)O3)cc1 the inhibition was 1.05%. Compound O=C(CCc1nc2ccccc2c(=O)[nH]1)OCC(=O)c1cccc(Cl)c1 has an inhibition of -2.71%. Work on O=S(=O)(NC1CCCCC1)c1ccc(F)c2ccccc12 yielded an inhibition of -1.01%. Cc1noc(C)c1NC(=O)Nc1cccc2c1O[C@H](CN(C)S(=O)(=O)c1c(C)noc1C)[C@@H](C)CN([C@H](C)CO)C2=O gave an inhibition of -5.54%.
